Source: PubChem BioAssay AID2763 (National Center for Advancing Translational Sciences (NCATS), 2010)
Records with an inconclusive call do not appear. Calls of active or inactive are those of the source. Calls follow the shape of the dose curve; as a rule, active = well fitted inhibition curve with a large enough effect; inconclusive = small, poorly fitted or top-dose-only effect, or effect the other way; inactive = no such curve, though single readings can be large or run the other way.

Test: Concentration response confirmation VP16 counterscreen for inhibitors of ROR gamma transcriptional activity; also: nearly all actives have a fitted effect of over 70% in size
Conditions: Drosophila S2 Gal4-VP16 UAS-luciferase, luminescence, 20 h; series mostly up to 46.1 µM
In short: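 Luciferase counterscreen: UAS-driven Photinus reporter in S2 cells expressing copper-inducible Gal4-VP16 fusion, 600 cells/well. Induced with copper sulfate (700 uM final) 1 hr after compound, incubated 20 hr at ambient temperature before luminescence detection.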
Potency is read from the fitted curve at half-maximal effect.

| Compound | Potency |
| --- | --- |
| O=C(/C=C/c1c(F)cccc1Cl)N1CCc2ccccc2C1 | inactive |
| COC1CCN(C(=O)c2cc(COc3ccc(-n4cncn4)cc3)on2)CC1 | inactive |
| CCOc1ccc(C(=O)Nc2nc3ccccc3[nH]2)cc1OCC | 12.5 µM (active) |
| Cc1ccc(S(=O)(=O)NCc2ccncc2)cc1 | 12.5 µM (active) |
| O=C(O)c1ccc(/C=N/n2cc(-c3ccccc3)[nH]c2=S)cc1 | inactive |
| Cc1ccc2nc(-c3ccc(NC(=O)COC(=O)c4ccc(=O)[nH]c4)cc3)sc2c1 | 12.5 µM (active) |
| COc1ccc(/C=C/C(=O)NC(=S)NCC2CCCO2)cc1 (stereo not given) | 14.1 µM (active) |
| Cc1cc(-c2ccccc2)nc(N2CCC(C(=O)NCc3ccccc3Cl)CC2)n1 | inactive |
| Cc1ccc2nc(-c3ccc(NC(=O)COC(=O)c4ccc([N+](=O)[O-])o4)cc3)sc2c1 | 3.53 µM (active) |
| O=C(O)c1ccccc1SC1CC(=O)N(c2ccc3c(c2)OCO3)C1=O (stereo not given) | 19.9 µM (active) |
| CCn1cc(C(=O)O)c(=O)c2cc(F)c(N3CCN(C(=S)NC(=O)c4ccccc4C)CC3)cc21 | inactive |
| CCOC(=O)Cn1c(CN2CCc3ccccc3C2)nc2c1c(=O)n(C)c(=O)n2C | 3.15 µM (active) |
| CC(C)(C)NC(=O)CSc1nc2ccc(NC(=O)CSc3nnnn3Cc3ccccc3)cc2s1 | 12.5 µM (active) |
| COc1ccccc1CNC(=O)[C@@H](NC(=O)C1CCN(C(=O)[C@@H]2CCCN2C(=O)OC(C)(C)C)CC1)C(C)C | inactive |
| COc1cc(OC)c(C2=NOC(C(=O)NCc3cccnc3)C2)cc1Cl (stereo not given) | inactive |
| COc1ccc(-c2cc(C(=O)NNC3=NCCC3)c3c(C)nn(-c4ccccc4)c3n2)cc1 | 2.5 µM (active) |
| COc1ccc(CNS(=O)(=O)c2ccc3c(c2)CCN3C(=O)C2CC2)cc1 | inactive |
| c1ccc(Cn2c(-c3ccccc3)c[n+]3c2SCCC3)cc1 | inactive |

| Compound | Potency |
| --- | --- |
| Cc1ccc(C)c(/C=N/n2cc(-c3ccccc3)[nH]c2=S)c1 | 9.96 µM (active) |
| CNC(=O)NC(=O)CSc1nc2cc(C(=O)OC)ccc2c(=O)n1-c1ccccc1 | 25 µM (active) |
| CCOC(=O)Cc1nnc(Nc2ccc(C(=O)NC)cc2)c2ccccc12 | inactive |
| COc1ccc(C(=O)Nc2nc3cc4c(cc3s2)OCCO4)c(OC)c1 | 0.223 µM (active) |
| COC(=O)Cn1c(CN2CCN(c3ccc(F)cc3)CC2)nc2c1c(=O)n(C)c(=O)n2C | 3.15 µM (active) |
| CCN(CC(=O)NCCc1ccc(Cl)cc1)Cc1nc2ccccc2c(=O)[nH]1 | 25 µM (active) |
| CCN(CC)c1ccc(/C=N/n2c(-c3ccccc3Br)n[nH]c2=S)cc1 | inactive |
| CCOC(=O)[C@@H]1[C@H]2COc3ccccc3[C@@H]2N2C(=O)N(c3ccc(OC)cc3)C(=O)[C@@]12C | inactive |
| O=C(CSCCO)Nc1ccc(C2CCCCC2)cc1 | 9.96 µM (active) |
| C=C(C)c1cccc(C(C)(C)NC(=O)N2CCN(CC)CC2)c1 | inactive |
| CCN1CCCc2cc(CN(CCN3CCOCC3)C(=S)Nc3ccc(C)cc3)ccc21 | 11.2 µM (active) |
| CCn1nc(C)c(CN2CCC(n3nccc3NC(=O)c3ccc4c(c3)OCO4)CC2)c1C | inactive |
| CCOc1ccc2nc(NC(=O)c3cnccn3)sc2c1 | 9.96 µM (active) |
| Cc1nn(-c2ccccc2)c(C)c1C(=O)Nc1nnc(-c2ccco2)o1 | 1.25 µM (active) |
| CCN(CC(=O)Nc1ccc2c(c1)CCC2)Cc1nc2ccccc2c(=O)[nH]1 | 15.8 µM (active) |
| CC(C)(C)S(=O)(=O)c1cnc2c(-c3ccc(F)cc3)cnn2c1N | 12.5 µM (active) |
| COCCC1CCCCN1C(=O)c1cc(COc2ccc(-n3cncn3)cc2)on1 (stereo not given) | 19.9 µM (active) |
